# Several values for one entry are separate records, joined by “and”; a condition that tells them apart may be missing. Equal entries are not always repeated. Results filed as inconclusive are left out. The source holds several records for some structures; these can differ, active in one and inactive in another. Activity calls are given as the source filed them. How the source made its calls, unless noted: active means hit-call score of the fitted dose curve at least 0.9, where 1 is the maximum; inactive means score below 0.9.
# Key:
# [1] = CCTE_Harrill_HTTr_Apoptosis_MCF7: CCTE's 6-hour Apoptosis Assessment for the High-Throughput Transcriptomics (HTTr) Platform, in MCF-7 cells cultured in DMEM + 10% fetal bovine serum, Harrill Lab (AID 2284011)
# Procedure, shortened: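 Apoptosis in MCF-7 cells grown in DMEM with 10% fetal bovine serum was scored after a six hour exposure by high content imaging of caspase-3/7 activation (CellEvent Caspase 3/7 Green), with DMSO serving as negative control and baseline.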
# [2] = CCTE_Harrill_HTTr_CellCount_MCF7: CCTE's Cell Proliferation Assessment for the High-Throughput Transcriptomics (HTTr) Platform, Harrill Lab (AID 2284012; active means hit-call score of the fitted dose curve at least 0.9, where 1 is the maximum;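 further: cells exposed to compound for six hours; intended direction is loss of nuclei count meaning fewer cells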)
# Procedure, shortened: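 MCF7 cells exposed 6 hours to an eight-point dilution series; Hoechst-stained nuclei counted by high-content imaging. Bidirectional curve fitting against DMSO baseline.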
# [3] = CCTE_Shafer_MEA_acute_burst_number: CCTE's Neural Acute Assay for Single-Electrode Bursts, Shafer Lab (AID 2284013)
# Procedure, shortened: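 Spontaneous network activity of primary rat cortical neurons was recorded extracellularly on microelectrode arrays at 37 C, with 40-min periods before and during exposure to 0.03-40 uM compound on DIV 13 or 15.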
# [4] = CCTE_Shafer_MEA_acute_burst_duration_mean: CCTE's Neural Acute Assay for Mean Burst Duration, Shafer Lab (AID 2284014);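 further: hits are decreases in mean burst duration relative to DMSO controls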
# Procedure, shortened: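 Read-out is the per-well percent change in mean burst duration (first to last spike within a single-electrode burst) between 40-min recordings before and after compound. Cultures were primary rat cortical neurons on MEAs, dosed at 0.03-40 uM on DIV 13 or 15.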
# [5] = CCTE_Shafer_MEA_acute_interburst_interval_mean: CCTE's Neural Acute Assay for Mean Interburst Interval, Shafer Lab (AID 2284016);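 further: percent change of mean interburst interval versus each well's own pre-dose baseline; curves fitted for decrease in interburst interval relative to DMSO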
# Procedure, shortened: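 Percent change in mean single-electrode interburst interval was calculated per well from 40 min recordings before and after compound (0.03-40 uM). Recordings were made at 37 C on rat cortical cultures at DIV 13 or 15, with spikes detected at 8x rms threshold.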
# [6] = CCTE_Shafer_MEA_acute_burst_percentage_mean: CCTE's Neural Acute Assay for Percentage of Spikes in a Burst, Shafer Lab (AID 2284017);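 on AC50: curve fitted for loss of signal so potency reflects decreased burst percentage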
# Procedure, shortened: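 Well-level mean burst percentage from a 40-min recording after compound (0.03-40 uM) expressed as percent change from a 40-min baseline at 37C. Cultures: primary rat cortical neurons on MEA, dosed on DIV 13 or 15; fitted downward relative to DMSO.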
# [7] = CCTE_Shafer_MEA_acute_burst_percentage_std: CCTE's Neural Acute Assay for Standard Deviation of Burst Percentage, Shafer Lab (AID 2284018);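 further: fitted in the negative direction so actives lower burst percentage SD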
# Procedure, shortened: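 Value is percent change from baseline in the across-electrode SD of spikes-in-bursts percentage, wells with >/= 10 active electrodes. Acute 40-min exposure to 0.03-40 uM on DIV 13 or 15 rat cortical cultures, recorded at 37 C after 40-min baseline.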
# [8] = CCTE_Shafer_MEA_acute_per_network_burst_spike_number_mean: CCTE's Neural Acute Assay for Average Number of Spikes in a Network Burst, Shafer Lab (AID 2284019);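 on AC50: curve fitted for loss of signal so actives reduce spikes per network burst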
# Procedure, shortened: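 Read-out is mean spike count per network burst, taken as percent change between a 40-min pre-exposure and a 40-min post-exposure recording per well. Rat primary cortical neurons on MEAs at 37 C, DIV 13 or 15; compounds at 0.03-40 uM.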
# [9] = CCTE_Shafer_MEA_acute_per_network_burst_spike_number_std: CCTE's Neural Acute Assay for Standard Deviation of Number of Spikes in a Network Burst, Shafer Lab (AID 2284020);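 further: fitted for decrease in spike-number SD versus DMSO so actives lower it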
# Procedure, shortened: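 Spontaneous network activity of primary rat cortical neurons is recorded extracellularly before and after a 40-min compound exposure (0.03-40 uM) at 37 C. The endpoint is the well's percent change in burst spike-number SD.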
# [10] = CCTE_Shafer_MEA_acute_per_network_burst_electrodes_number_mean: CCTE's Neural Acute Assay for Mean Number of Electrodes in a Network Burst, Shafer Lab (AID 2284021);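 further: curves fitted for decreases only so hits reduce electrodes per burst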
# Procedure, shortened: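 Percent change from baseline in average electrode count per network burst, rat cortical cultures on 48-well MEAs; 40-min recordings each side of exposure, DIV 13 or 15; threshold 8x rms noise; DMSO as negative control.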
# [11] = CCTE_Shafer_MEA_acute_network_burst_percentage: CCTE's Neural Acute Assay for Percentage of Network Bursts, Shafer Lab (AID 2284022);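 further: curves fitted for loss so actives lower network burst percentage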
# Procedure, shortened: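 On DIV 13 or 15, at least three wells of rat cortical neurons per compound are dosed at 0.03-40 uM. Spontaneous firing is detected at 8x rms noise for 40 min before and after dosing at 37 C. The percent change in network-burst spike share is reported.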
# [12] = CCTE_Shafer_MEA_acute_cross_correlation_area: CCTE's Neural Acute Assay for Area of Cross Correlation, Shafer Lab (AID 2284024);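 further: area under pooled inter-electrode spike cross-correlation near zero lag as percent change from own baseline; curves fitted for loss of cross-correlation area so actives lower synchrony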
# Procedure, shortened: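 Extracellular recordings from cultured rat cortical neurons measure network synchrony as cross-correlation area; each well's post-compound value (0.03-40 uM, 40 min) is compared with its own 40 min baseline to give percent change.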
# [13] = CCTE_Shafer_MEA_acute_cross_correlation_HWHM: CCTE's Neural Acute Assay for Cross Correlation at Half Width at Half Maximum, Shafer Lab (AID 2284026);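 further: percent change per well from pre-dose baseline in spike cross-correlogram half width; hits are a decrease in cross-correlogram half width relative to DMSO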
# Procedure, shortened: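 Percent change in cross-correlogram half width at half maximum, narrower meaning more synchrony, was derived per well from paired 40-min recordings before and during exposure to 0.03-40 uM compound in rat cortical cultures at 37 C.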
# [14] = CCTE_Shafer_MEA_acute_synchrony_index: CCTE's Neural Acute Assay for Synchrony, Shafer Lab (AID 2284027);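 further: network synchrony index of spontaneous spiking in primary rat cortical neurons on MEAs; fitted for loss of signal so actives lower synchrony relative to DMSO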
# Procedure, shortened: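 Primary rat cortical neurons on 48-well MEAs, dosed at 0.03–40 uM on DIV 13 or 15. Spikes are recorded for 40 min at 37C before and after exposure, and synchrony index (0–1) is expressed as percent change from baseline per well.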
# [15] = CCTE_Shafer_MEA_dev_firing_rate_mean: CCTE's Neural Network Formation Assay for Mean Firing Rate, Shafer Lab (AID 2284031);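 on AC50: curve fitted for loss of firing so AC50 reflects decreased mean firing rate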
# Procedure, shortened: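 Primary rat cortical neurons on 48-well MEA plates, exposed from plating day 0 with dosing renewed on DIV 5 and 9. Mean well firing rate over active electrodes, recorded days 5, 7, 9, 12, summarised as trapezoidal AUC.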
# [16] = CCTE_Shafer_MEA_dev_active_electrodes_number: CCTE's Neural Network Formation Assay for Number of Active Electrodes, Shafer Lab (AID 2284040; active means hit-call score of the fitted dose curve at least 0.9, where 1 is the maximum;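 further: potency for loss of active electrodes versus DMSO so lower counts are hits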)
# Procedure, shortened: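 Primary rat cortical neurons on 16-electrode MEA wells, exposed from day 0 through day 12 with compound renewed at DIV 5 and 9 feeds. Active electrodes (mean firing ≥5 spikes/min) counted at DIV 5, 7, 9, 12; trapezoidal AUC across days, loss-of-signal versus DMSO.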
# [17] = CCTE_Deisenroth_AIME_384WELL_CTox_Active: Cytotoxicity Assessment (CTOX) in CCTE's 384-well Estrogen Receptor Transactivation Assay with AIME metabolic competence (metabolism positive), Deisenroth Lab (AID 2284037; active means hit-call score of the fitted dose curve at least 0.9, where 1 is the maximum;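 further: chemicals first conditioned 2 h by alginate-bound induced rat liver S9 before cells; activity means signal loss indicating cell death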)
# Procedure, shortened: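 Cytotoxicity in VM7Luc4E2 breast cells, 24 hour, measured as protease-substrate fluorescence loss, after 2-hour metabolic conditioning with induced rat hepatic S9 in alginate microspheres. Concentrations 0.002 - 200 uM, 10 points, bidirectional fitting.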
smiles,measurement,setting,value
OCCCl,outcome,[1],inactive
CCC[CH2][Sn]([Cl])([CH2]CCC)[CH2]CCC,AC50,[1],10.9 µM (active)
same,AC50,[2],17.2 µM (active)
same,AC50,[3],40 nM (active) and 66.5 nM (active)
same,AC50,[4],0.347 µM (active)
same,outcome,[4],inactive
same,AC50,[5],0.382 µM (active)
same,outcome,[5],inactive
same,AC50,[6],221 nM (active) and 330 nM (active)
same,AC50,[7],7.27 µM (active)
same,outcome,[7],inactive
same,outcome,[8],inactive
same,AC50,[9],0.239 µM (active)
same,outcome,[9],inactive
same,AC50,[10],0.992 µM (active)
same,outcome,[10],inactive
same,AC50,[11],0.243 µM (active)
same,outcome,[11],inactive
same,AC50,[12],16.8 nM (active) and 54 nM (active)
same,AC50,[13],0.463 µM (active)
same,outcome,[13],inactive
same,AC50,[14],237 nM (active) and 322 nM (active)
same,AC50,[15],8.92 nM (active)
same,AC50,[16],42.8 nM (active)
C[C@]12C=CC3=C4CCC(=O)C=C4CC[C@H]3[C@@H]1CC[C@@H]2O,outcome,[1],inactive
same,outcome,[2],inactive
C=CCc1ccc2c(c1)OCO2,outcome,[1],inactive
CO[C@@H]1[C@H](OC(=O)NC(=O)CCl)CC[C@]2(CO2)[C@H]1[C@@]1(C)O[C@@H]1CC=C(C)C,outcome,[1],inactive
CN(C)c1ccccc1,outcome,[1],inactive
same,outcome,[2],inactive
COC(=O)Nc1nc2ccccc2[nH]1,outcome,[1],inactive
same,outcome,[2],inactive
same,outcome,[3],inactive
same,outcome,[4],inactive
same,outcome,[5],inactive
same,outcome,[6],inactive
same,outcome,[7],inactive
same,outcome,[8],inactive
same,outcome,[9],inactive
same,outcome,[10],inactive
same,outcome,[11],inactive
same,outcome,[12],inactive
same,outcome,[13],inactive
same,outcome,[14],inactive
same,outcome,[15],inactive
same,outcome,[17],inactive
same,AC50,[16],15300 nM (active)
c1ccc2c(c1)oc1ccccc12,outcome,[1],inactive
Nc1ccc(Cl)cc1N,outcome,[1],inactive
same,outcome,[2],inactive
Clc1ccc(C(c2ccc(Cl)cc2)C(Cl)(Cl)Cl)cc1,outcome,[1],inactive
same,outcome,[2],inactive
same,outcome,[3],inactive
same,outcome,[4],inactive
same,outcome,[5],inactive
same,AC50,[6],11.4 µM (active)
same,AC50,[7],5.34 µM (active)
same,outcome,[8],inactive
same,outcome,[9],inactive
same,AC50,[10],4.35 µM (active)
same,AC50,[11],4.24 µM (active)
same,outcome,[12],inactive
same,outcome,[13],inactive
same,AC50,[14],10.6 µM (active)
same,AC50,[15],7.7 µM (active) and 10.1 µM (active)
same,outcome,[17],inactive
same,AC50,[16],4.02 µM (active) and 7.34 µM (active)
Nc1ccc(Cc2ccc(N)cc2)cc1,outcome,[1],inactive
CC(C)N(Cc1ccccc1)C(=O)C(C)(C)C,outcome,[1],inactive
CCCCCCCCCCCCCN1CC(C)OC(C)C1 (configuration not stated),outcome,[1],inactive
same,outcome,[2],inactive
CC(C)COC(=O)c1ccccc1C(=O)OCC(C)C,outcome,[1],inactive
same,outcome,[2],inactive
same,outcome,[3],inactive
same,AC50,[4],20 µM (active)
same,outcome,[5],inactive
same,AC50,[6],9.02 µM (active)
same,outcome,[7],inactive
same,AC50,[8],6.67 µM (active)
same,AC50,[9],8.5 µM (active)
same,outcome,[10],inactive
same,outcome,[11],inactive
same,outcome,[12],inactive
same,AC50,[13],5.62 µM (active)
same,AC50,[14],9.02 µM (active)
same,outcome,[15],inactive
COC(=O)c1ccccc1N,outcome,[1],inactive
same,outcome,[2],inactive
O=[N+]([O-])C(Br)(CO)CO,outcome,[1],inactive
same,outcome,[2],inactive
same,outcome,[3],inactive
same,AC50,[4],30.4 µM (active)
same,outcome,[5],inactive
same,AC50,[6],30.2 µM (active)
same,outcome,[7],inactive
same,outcome,[8],inactive
same,outcome,[9],inactive
same,AC50,[10],32 µM (active)
same,AC50,[11],35.8 µM (active)
same,outcome,[12],inactive
same,outcome,[13],inactive
same,AC50,[14],30.9 µM (active)
c1ccc2c(c1)-c1cccc3cccc-2c13,outcome,[1],inactive
Clc1ccccc1Cl,outcome,[1],inactive
CCN(CC)N=O,outcome,[1],inactive
same,outcome,[2],inactive
same,outcome,[3],inactive
same,outcome,[4],inactive
same,outcome,[5],inactive
same,outcome,[6],inactive
same,outcome,[7],inactive
same,outcome,[8],inactive
same,outcome,[9],inactive
same,outcome,[10],inactive
same,outcome,[11],inactive
same,outcome,[12],inactive
same,outcome,[13],inactive
same,outcome,[14],inactive
CN(C)c1ccc(C(=O)c2ccc(N(C)C)cc2)cc1,outcome,[1],inactive
same,outcome,[2],inactive
CCN(CC)CCO,outcome,[1],inactive
same,outcome,[2],inactive
same,outcome,[3],inactive
same,outcome,[4],inactive
same,outcome,[5],inactive
same,outcome,[6],inactive
same,outcome,[7],inactive
same,outcome,[8],inactive
same,outcome,[9],inactive
same,outcome,[10],inactive
same,outcome,[11],inactive
same,outcome,[12],inactive
same,outcome,[13],inactive
same,outcome,[14],inactive
COc1cc(C=O)cc2c1[C@H](COC(N)=O)[C@]1(OC(C)=O)ON2C[C@H]2[C@@H]1N2C(C)=O,outcome,[1],inactive
same,outcome,[2],inactive
c1ccc(C2CO2)cc1 (configuration not stated),outcome,[1],inactive
same,outcome,[2],inactive
Nc1ccc(N=Nc2ccccc2)cc1,outcome,[1],inactive
same,outcome,[2],inactive
Nc1ccc([N+](=O)[O-])cc1,outcome,[1],inactive
same,outcome,[2],inactive
